The whole screen tested about 320,000 compounds, of which about 500 (0.16%) were called active.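 The calls were made as follows: active = inhibition above the mean of all tested compounds plus 3 SD, set per campaign (cut at about 14% in these data); inactive = the rest.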 The full list was thinned out, with actives kept by preference.
target: Acyl-protein thioesterase 1 (Homo sapiens) (UniProt O75608); experiment: LYPLA1 inhibitors, primary screen, counter-screen for PME1 inhibitor project, biochemical, fluorescence polarization, FP-Rh probe ABPP (AID 2174); details: recombinant LYPLA1, FP-Rh probe fluorescence polarization; at 5.9 µM; active compounds read high;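 also: inhibitors block serine hydrolase probe labeling of LYPLA1 so polarization falls; 0% = enzyme with DMSO and 100% = wells lacking LYPLA1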
Sequence (O75608 whole entry, looked up): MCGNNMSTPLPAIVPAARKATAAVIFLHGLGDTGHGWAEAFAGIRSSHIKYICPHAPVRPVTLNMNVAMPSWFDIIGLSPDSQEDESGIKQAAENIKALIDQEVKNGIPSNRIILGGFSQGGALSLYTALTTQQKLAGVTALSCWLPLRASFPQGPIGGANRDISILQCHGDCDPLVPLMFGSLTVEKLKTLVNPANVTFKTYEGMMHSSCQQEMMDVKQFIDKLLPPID

SMILES	inhibition
Cc1cc(C)c2c(n1)sc1c(=O)n(-c3ccccc3)c(=O)[nH]c12	-3.16% (inactive)
COc1cccc(/C=C/C(=O)OCC(=O)N2CCCc3ccccc32)c1	-0.36% (inactive)
O=C(Cc1ccccc1F)NC1CCSc2ccccc21 (stereo not given)	-2.96% (inactive)
CCC(=C/c1sc2ccc3ccccc3c2[n+]1C)/C=C1\Sc2ccc3ccccc3c2N1C	25% (active)
COc1cccc(C(C(=O)NC2CCCC2)N(C(=O)c2ccco2)c2cccc(C(C)=O)c2)c1OC (stereo not given)	0.23% (inactive)
COCCOC(=O)c1sc(=S)n(CCOC)c1N	19.7% (active)
Cc1c(C(=O)NCCN2C(=O)S/C(=C\c3cccs3)C2=O)cccc1[N+](=O)[O-]	-7.3% (inactive)
O=C(COc1ccccc1Cl)Nc1ccc(C(=O)c2ccc(C(=O)O)cc2)cc1	0.16% (inactive)
COc1ccc(/C=C(\NC(=O)c2ccccc2)C(=O)NCCN2CCOCC2)cc1OC	-3.08% (inactive)
CCOc1ccc(C(=O)NC(=S)Nc2ccc(NC(=O)C(C)C)cc2)cc1[N+](=O)[O-]	2.01% (inactive)
O=C(CN1CCCCCC1)Nc1ccc(S(=O)(=O)N2CCCCC2)cc1	1.21% (inactive)
CC1(C)OC(=O)C(=CNC(CO)C(=O)O)C(=O)O1 (stereo not given)	-1.91% (inactive)
COc1ccc(CNC(=O)C(=O)NCC2OCCN2C(=O)c2ccc(OC)cc2)cc1 (stereo not given)	-3.36% (inactive)
CCn1c(SCC(=O)NC2CC2)nnc1-c1ccccn1	-1.31% (inactive)
CCOc1ccc(-n2cnnn2)cc1S(=O)(=O)N1CCC(C)CC1C (stereo not given)	3.81% (inactive)
O=C1CC(C(F)(F)C(F)(F)C(F)(F)C(F)(F)F)=Nc2ccccc2N1	0.46% (inactive)
COc1ccc(/C=C/c2noc(-c3ccccc3OC(C)=O)n2)cc1	-1.21% (inactive)
O=c1[nH]c2cccnc2n1-c1ccc([N+](=O)[O-])cc1	-1.44% (inactive)
COCCNc1nc2nonc2nc1N1CCCC1c1nccs1 (stereo not given)	1.24% (inactive)
CCCCc1nc2cc(C(=O)N3CCCCC3CCO)ccc2o1 (stereo not given)	-0.28% (inactive)
O=C1COc2ccc(NC(=O)N3CCN(c4ccc(F)cc4)CC3)cc2N1	-0.21% (inactive)
Cc1ccc(CNC(=O)CCNS(=O)(=O)c2ccc(Br)s2)cc1	0.04% (inactive)
O=C1NC2(CCCCCC2)C(=O)N1CCS(=O)(=O)Oc1ccccc1	-0.42% (inactive)

SMILES	inhibition
CN(CCOc1ccccc1)C(=O)c1cc(COc2c(F)cccc2F)on1	17.4% (active)
CCN1C(=O)/C(=c2\s/c(=C3\Sc4ccccc4N3C)c(=O)n2C)N(C)C1=S	-0.75% (inactive)
COc1ccc(NS(=O)(=O)c2cccc(C(=O)NCCc3ccc(S(N)(=O)=O)cc3)c2)cc1	0.92% (inactive)
Cc1sc2ncn(CC(=O)NCCCC(=O)NCc3ccc(F)cc3)c(=O)c2c1C	3.83% (inactive)
O=C(NC(Cc1ccc(O)cc1)C(=O)O)/C(=C/c1ccccc1)NC(=O)c1ccccc1 (stereo not given)	-3.61% (inactive)
Cn1cc(/C=C/C(=O)N2CCCC(C(=O)c3ccc(C(F)(F)F)cc3)C2)cn1 (stereo not given)	-3.26% (inactive)
CCc1c(SCCC(=O)O)nc2ccccc2c1C	2.67% (inactive)
COc1ccc(C2C(C#N)=C(N)Oc3n[nH]c(C)c32)cc1CN1CCN(c2ccc(F)cc2)CC1 (stereo not given)	-1.23% (inactive)
COC(=O)c1ccc(SCc2ccccc2)nc1	-1.56% (inactive)
Cc1c(Br)c([N+](=O)[O-])nn1CC(=O)N1CCN(Cc2ccccc2)CC1	1.03% (inactive)
O=C(CC1Nc2ccccc2NC1=O)Nc1ccccc1 (stereo not given)	-11.2% (inactive)
CC1(C)CC(=O)C/C(=N\NC(=O)c2cccs2)C1	-2.89% (inactive)
COc1ccc(C2CC(c3cccs3)Nc3nnnn32)cc1 (stereo not given)	0.92% (inactive)
COc1cccc(NC(=S)NC(=O)c2c(Cl)c(C)nn2C)c1	-3.22% (inactive)
CCOC(=O)c1sc2nc(C)nc(Nc3ccc(OC)c(OC)c3)c2c1C	-0.83% (inactive)
COc1ccccc1N1CC(C(=O)NCCN2C(=O)S/C(=C\c3cccnc3)C2=O)CC1=O (stereo not given)	-0.75% (inactive)
O=C(c1ccco1)N1CCN(CC(=O)N(C2CCCCC2)C2CCS(=O)(=O)C2)CC1 (stereo not given)	5.75% (inactive)
COCCCN(C(=O)CSCc1ccc(C)cc1)c1c(N)n(Cc2ccccc2)c(=O)[nH]c1=O	-5.33% (inactive)
CC(Oc1ccc(F)cc1)C(=O)N1CCN(c2ncccn2)CC1 (stereo not given)	-4.75% (inactive)
Cc1ccccc1Nc1nc(N)nc(CSc2ccccc2)n1	-4.27% (inactive)
CC/C(=N\NC(=O)c1c(C)nc2ccccn12)c1ccc(Cl)cc1	-2.24% (inactive)
O=C(CN1CCN(c2cccc(Cl)c2)CC1)Nc1ccc(S(=O)(=O)N2CCOCC2)cc1	18.1% (active)
CCNC(=O)CC1C(=O)N(c2ccc(F)cc2)C(=O)N1Cc1cccs1 (stereo not given)	1.31% (inactive)

SMILES	inhibition
Cc1ccccc1NC(=O)NC1(C(=O)N2CCCC2)CCCCC1	5.72% (inactive)
COc1ccc(-c2nc(CS(=O)CC(=O)NCc3ccccn3)c(C)o2)cc1 (stereo not given)	25% (active)
CC(CC(=O)C1C(C)C=CCC1(C)C)NNC(N)=O (stereo not given)	0.24% (inactive)
CCCCN1C(=O)/C(=C2/Sc3ccc(Cl)cc3N2CC)SC1=S	2.19% (inactive)
CCn1cc(-c2cc(C(=O)O)on2)c(C)n1	-0.98% (inactive)
CCN(CC)C(=O)CSc1ncnc2c1cnn2-c1ccccc1	-1.45% (inactive)
CC1CCCCC1NC(=O)NC(=O)COC(=O)C1=NN(c2ccccc2)C(=O)CC1 (stereo not given)	-3.28% (inactive)
CCCN(CCC)C(=O)C1c2ccccc2Oc2ccccc21	-1.51% (inactive)
CSc1nc(-c2ccccc2)nc(C(Cl)Cl)n1	3.5% (inactive)
Cc1cc2ccccn2c1C(=O)c1cccc(S(=O)(=O)N2CCOCC2)c1	-1.9% (inactive)
O=C(NCc1ccccc1Cl)C1CCN(c2ncnc3c2nc2n3CCCCC2)CC1	3.58% (inactive)
Cc1cc(-c2ccccc2)nc(N2CCC(C(=O)NC34CC5CC(CC(C5)C3)C4)CC2)n1	-0.18% (inactive)
CCOC(=O)NN1C(=O)c2ccccc2NC1c1ccccc1O (stereo not given)	2.15% (inactive)
Cc1ccc(OCC(=O)Oc2ccccc2[N+](=O)[O-])cc1	1.05% (inactive)
COc1ccc(CCNC(=O)c2ccc3c(c2)NC(=O)C(N2CCOCC2)S3)cc1OC (stereo not given)	-0.92% (inactive)
COc1ccc(-c2nc(CS(=O)CC(=O)NCc3ccccc3)c(C)o2)cc1OC (stereo not given)	-1.5% (inactive)
COC(=O)C1=C(C(=O)OC)[C@@H]2N(C)c3ccccc3[C@@]23C[C@@H](C(=O)OC)N(C(C)=O)C3=N1	-0.85% (inactive)
COC(=O)[C@@H]1CC[C@H](C)[C@@H](c2ccc(C)cc2)N1C(=O)c1ccc(/C=N/O[C@H](C)c2cn([C@@H]3COC[C@H]3O)nn2)cc1	-1.13% (inactive)
CN(Cc1ccc(F)cc1Cl)S(=O)(=O)c1cccs1	4.05% (inactive)
Cc1c(C)c2ccc(OCC(=O)N3CCN(c4cccc(Cl)c4)CC3)cc2oc1=O	6.19% (inactive)
CCN(CC)S(=O)(=O)c1ccc(N2CCOCC2)c(NC(=O)c2ccc(=O)n(C)n2)c1	3.13% (inactive)
O=C(c1ccc(Br)o1)N1CCN(CCOc2ccccc2)CC1	2.69% (inactive)
O=C(CCCn1c(=O)c2sccc2n(CC(=O)NCC2CCCO2)c1=O)NCc1ccco1 (stereo not given)	4.84% (inactive)

SMILES	inhibition
COc1ccccc1C(=O)NC(CCSC)C(=O)N1CCN(C/C=C/c2ccccc2)CC1 (stereo not given)	18.2% (active)
CCOc1ccc(N(CC(=O)NCCc2ccc(OC)cc2)S(C)(=O)=O)cc1	1.18% (inactive)
COc1cc(OC)cc(C(=O)NNC(=O)CNC(=O)c2ccc(Br)o2)c1	-3.43% (inactive)
CCCCCOc1ccc(/C=C/C(=O)NCCc2nc3ccccc3[nH]2)cc1OC	-8.82% (inactive)
CC1=C[C@H]2Cc3cc(C)cc(C)c3S(=O)(=O)[C@@H]2C=C1	-3.78% (inactive)
CCn1c(CC(=O)Nc2ccc(C)cc2)nnc1SCC(=O)Nc1nc(C)cs1	-2.24% (inactive)
Cc1ccc(Oc2ccc3c(c2)C(=O)N(c2cccc4cccnc24)C3=O)cc1	-5.81% (inactive)
Cc1cccc(N2CCC(NCc3c(C(=O)N4CCCCC4)nc4c(C)cccn34)CC2)c1	0.61% (inactive)
CCOC(=O)c1c(/N=C/c2cc(C)ccc2O)sc2c1CCC2	-3.88% (inactive)
CN=C1SC(C(=O)O)CC(=O)N1C (stereo not given)	-2.92% (inactive)
COc1ccc2c(c1)OC(O)(C(F)(F)C(F)F)CC2=O (stereo not given)	0.29% (inactive)
CCc1noc(C)c1C(=O)N1CCN(S(=O)(=O)c2cccc(C(F)(F)F)c2)CC1	-4.37% (inactive)
O=C1CN(C(=O)COc2c(Cl)cccc2Cl)c2ccccc2N1	-0.08% (inactive)
NS(=O)(=O)c1ccc(NC(=S)NNC(=O)c2cccs2)cc1	0.82% (inactive)
CCOc1ccc(C(=O)NC(=S)Nc2ccc(N3CCOCC3)c(Cl)c2)cc1[N+](=O)[O-]	19.9% (active)
Cc1ccsc1/C=C1\SC(N2CCOCC2)=NC1=O	-3.19% (inactive)
NC(=O)C1(N2CCCCC2)CCN(C2CC(=O)N(Cc3ccc(N4CCCC4=O)cc3)C2=O)CC1 (stereo not given)	2.22% (inactive)
CSc1c(SCc2ccccc2)cnn(Cc2ccccc2)c1=O	15% (active)
C=CCNC(=O)c1sc(SC)cc1-c1ccc(Cl)cc1	21.3% (active)
CC(C)(CNC(=O)CNC(=O)C1CCCCC1)N1CCOCC1	-3.79% (inactive)
CCOc1ccc(S(=O)(=O)N/N=C(\C)c2ccc(Cl)c(Cl)c2Cl)cc1	0.76% (inactive)
